Screening data deposited in PubChem by National Center for Advancing Translational Sciences (NCATS).
The sample as a whole holds a higher share of hits than the screen did.
Methyltransferases = Primary Screen for Target Class Profiling of Small Molecule Inhibitors of Methyltransferases; purified enzyme, MTase-Glo SAH luminescence; hits give low values; calls only at 40 µM; 25,000 tested, 3.9% active; call rule not given here
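Each enzyme was reacted with SAM and its substrate, with compounds tested once at 40 uM; SAH formed was read by MTase-Glo luminescence.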
Starred values were filed as active, the others as inactive; i = inactive; + = active, no number; ! = not active in a repeat. On the % scale 0 is the no-effect control and ±100 the full control effect.

SMILES	Methyltransferases
CC1(C(=O)NC2CCCCC2)Cn2c(cc3ccccc32)C(=O)N1Cc1cccnc1 (stereo not drawn)	i
COc1cc2ncnc(N3CCC(Oc4cnc5ccccc5n4)C3)c2cc1OC (stereo not drawn)	i
COc1cc(=O)n2c(c1C(=O)NC1CCCCCC1)CCCC2	i
NC(=O)c1cccc2cn(-c3ccc([C@@H]4CCCNC4)cc3)nc12	+!
CCCCc1nc2c3ccccc3n(CC(=O)N3CCN(c4ccc(F)cc4)CC3)c(=O)n2n1	i
CCOCCCNc1nc2c(S(=O)(=O)c3ccc(C)cc3)nnn2c2ccccc12	i
Nc1ncnc2c1ncn2C1CCCC1	i
NS(=O)(=O)OC[C@@H]1C[C@@H](n2ccc3c(N[C@H]4CCc5ccccc54)ncnc32)C[C@@H]1O	+
CN1C(=O)CO[C@H]2CN(c3ccc(C#N)cn3)C[C@H]21	i
CCc1ccc(N2C(=O)c3cc4sccc4n3CC2(C)C(=O)NC2CCCCC2C)cc1 (stereo not drawn)	i
CC1(C(=O)NC2CCCCC2)Cn2nc(-c3cccs3)cc2C(=O)N1Cc1ccc(Cl)cc1 (stereo not drawn)	i
Cc1nn(-c2ccccc2)c2c1C(C(C)C)N(C1CN([S+](C)(=O)[O-])C1)C2=O (stereo not drawn)	i
O=C(C1CC1)N1C[C@@H]2OCC(=O)N(Cc3ccc(F)cc3)[C@@H]2C1	i
CCc1cc2c(cc3n2CC(C)(C(=O)NC2CCC(C)CC2)N(Cc2ccccc2Cl)C3=O)s1 (stereo not drawn)	i
C=C1C(=O)O[C@@H]2/C=C(\C)CC/C=C(\C)CC[C@@H]12	i
Cc1ccc(Cn2c(=O)c3ccc(C(=O)NCC(C)C)cc3n3c(=O)n(CC(=O)NC(C)(C)C)nc23)cc1	i
CC/C(=C(\c1ccc(O)cc1)c1ccc(OCCNC)cc1)c1ccccc1	i
Cc1ccc(CNC(=O)CCCn2ccc3cc(S(=O)(=O)N4CCCC4)ccc32)o1	i
O=C(CCc1nnc2n(Cc3ccccc3Cl)c(=O)c3ccccc3n12)NCCN1CCOCC1	i
c1cncc(CN2CC(N3CCc4ccccc43)C2)c1	i
CC1(C)CC(=O)c2c(C(F)(F)F)nn(-c3ccc(C(N)=O)c(NC4CCC(OC(=O)CN)CC4)c3)c2C1 (stereo not drawn)	+!
O=C(CCc1nnc2n(Cc3ccc(F)cc3)c(=O)c3ccccc3n12)NCCCN1CCCC1=O	i
COc1cccc(OCCCN)c1-c1cc(Nc2cnc(C#N)cn2)n[nH]1	i
COc1ccccc1Nc1ncc2c(n1)CN(C(=O)c1cc3ccccc3n1C)CCN2	i
Nc1[nH]nc2nnc(-c3c(-c4ccccc4)nn4ccccc34)cc12	+
SMILES	Methyltransferases
COc1ccc(CCN(C)CCc2ccc(OC)c(OC)c2)cc1OC	i
COc1cccc(C(=O)N(C)Cc2ccccc2C(F)(F)F)c1	i
CC1(C(=O)NC2CCCCCC2)Cn2c(cc3sccc32)C(=O)N1Cc1ccccn1 (stereo not drawn)	i
CN1C(=O)c2cc(C(=O)NC3CCCC3)nn2CC1(C)C(=O)NC1CCCCCC1 (stereo not drawn)	i
CC(C)(O)c1ccc2c(c1)ncn2-c1cccc(-c2ccccc2C#N)c1	+
COc1ccc(Cl)cc1NC(=O)Cn1nc2n(CCCOC(C)C)c(=O)c3ccccc3n2c1=O	i
COc1cccc(S(=O)(=O)N2CC(Oc3ccccc3-c3noc(C)n3)C2)c1	i
COC(=O)C1=CO[C@@H](O[C@@H]2O[C@H](COC(=O)/C=C/c3cc(OC)c(O)c(OC)c3)[C@@H](O)[C@H](O)[C@H]2O)[C@@H]2C(CO)=CC[C@H]12	+
Brc1c(Br)c(Br)c2[nH]cnc2c1Br	+
NC[C@H](O)c1ccc(O)c(O)c1	+
COc1cccc(-c2cccc(CN3CCCC3C(=O)N3CCCCC3)c2)c1 (stereo not drawn)	i
Cc1ccc(NC(=O)CSc2nnc3[nH]c(=O)c(C(C)(C)C)nn23)c(C)c1	i
